In all, about 360,000 compounds went through this assay and about 800 (0.22%) were called active.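 The calls were made as follows: active = activation of at least 8% versus controls, or a plate z-score of at least 8; inactive = the rest.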 The list comes from a sample in which actives are over-represented; it also holds similar structures and randomly drawn compounds.
Assay: compounds raising alpha-dystroglycan glycosylation – uHTS, Pro5-aDG cells, AlphaScreen, primary screen (AID 624168);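 also: Pro5 are CHO cells carrying HIG-tagged alpha-DG that lacks glycosylation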
Conditions: alpha-DG glycosylation AlphaScreen (IIH6), at 10 µM, active compounds read high, 0% Pro5, 100% B10-LARGE cell signal
With CC(NCc1ccccc1OC1CCCC1)c1ccccc1 (stereo not drawn) the activation was 0.5% (inactive).
In the case of CC[C@]12c3[nH]c4cc(CCC(=O)N(C)C)ccc4c3CCN1C(=O)[C@@H](CC(=O)NCC13CC4CC(CC(C4)C1)C3)C[C@@H]2C(=O)N1CCN(C(=O)C2CC2)CC1, the activation is reported as -0.1% (inactive).
With CC(C)Nc1ncnc2c1ncn2[C@H]1CN(Cc2ccncc2)C[C@@H](CO)O1 the activation was 0.2% (inactive).
In the case of CC1=CCC2C(=O)N(c3cccc(C(=O)NC(C)c4ccccc4)c3)C(=O)C2C1 (stereo not drawn), the activation is reported as 0% (inactive).
In the case of CCCn1c(=N)n(CC(=O)c2ccc(Cl)c(Cl)c2)c2ccccc21, the activation is reported as 9.7% (active).
For O=S(=O)(Nc1ccc(O)c2ccccc12)c1ccc(OC(F)(F)F)cc1, the activation was 2.6% (active).
For COc1ccccc1OCC(=O)Nc1c2c(nn1-c1ccc(F)cc1)CS(=O)(=O)C2, the activation was -0.1% (inactive).
With O=C(Nc1ccccc1F)c1cc(S(=O)(=O)N2CCCCC2)cs1 the activation was 0% (inactive).
With CC(C#N)OC(=O)c1cccnc1SCC(=O)Nc1ccc2c(c1)OCO2 (stereo not drawn) the activation was 0.5% (inactive).
With CCc1[nH]nc(C(=O)N2CCCC(CNS(=O)(=O)c3cccs3)C2)c1C (stereo not drawn) the activation was 0.1% (inactive).
With Cc1nc(N)nc(Cl)c1CCC1OCCO1 the activation was 0.5% (inactive).
With CCOc1ccc(CCNC(=O)CCc2nnc3ccc(N4CCCC4)nn23)cc1OCC the activation was 0.3% (inactive).
In the case of O=C(OCC(=O)N1CCc2ccccc21)c1ccc([N+](=O)[O-])cc1, the activation is reported as 0.1% (inactive).
In the case of CC(C)c1cc(Cn2c3ccccc3c(=O)n2C(C)Cn2cc(C3CC3)nn2)on1 (stereo not drawn), the activation is reported as 6.8% (active).
For CCOc1ccc(OCC(=O)Nc2c3c(nn2C(C)(C)C)CS(=O)(=O)C3)cc1, the activation was 7.3% (active).
For COc1ccc(NC(=O)COc2ccc(C(=O)c3ccc(F)cc3)cc2)cc1S(N)(=O)=O, the activation was 0% (inactive).
With OC[C@@H]1CN(C2CCCC2)C[C@H](n2cnc3c(NC4CCC4)ncnc32)O1 the activation was 0.3% (inactive).
For O=S(=O)(c1ccc(Cl)cc1)c1nc(-c2ccccc2F)oc1NCCN1CCOCC1, the activation was 0.2% (inactive).
For NC(=O)COC(=O)c1cc(S(=O)(=O)N2CCN(c3ccccc3)CC2)ccc1Cl, the activation was -1.4% (inactive).
In the case of Nc1scc[n+]1Cc1cccc2cccnc12, the activation is reported as 1.9% (active).
With Cc1[nH]c(C)c(S(=O)(=O)N2CCN(c3cccc(C(F)(F)F)c3)CC2)c1C(=O)N1CCCCC1 the activation was -0.4% (inactive).
In the case of O=C1CC(c2cccc(Br)c2)C2=C(CCCC2=O)N1 (stereo not drawn), the activation is reported as 0% (inactive).
In the case of C=CCOc1cccc(CNn2cn[nH]c2=S)c1, the activation is reported as 0% (inactive).
For O=C(/C(=N\O)n1cncn1)c1ccc(Br)cc1Br, the activation was 0.2% (inactive).
With c1ccc2c(C[n+]3csc4ccccc43)cccc2c1 the activation was -0.1% (inactive).
With Cc1ccccc1OCc1nnc(SCC(=O)N2c3ccccc3Sc3ccc(Cl)cc32)o1 the activation was 0.3% (inactive).
With Cc1c(CN2CCC(CO)(CCOc3ccccc3)CC2)[nH]c2ccc(Cl)cc12 the activation was 2.4% (inactive).
With Cc1ccsc1C(=O)NCCc1ccco1 the activation was -0.1% (inactive).
With CCc1cccc(C)c1NC(=O)COC(=O)CC1CCCC1 the activation was 0.2% (inactive).
For Cc1ccc(NS(=O)(=O)c2c(C)[nH]c(C)c2C(=O)N2CCCCC2)c(C)c1, the activation was -0.1% (inactive).
In the case of Cc1ccc(OCC(O)CN2CCN(CC(O)COc3ccc(C)cc3Cl)CC2)c(Cl)c1 (stereo not drawn), the activation is reported as 3.9% (active).
With COc1ccc(CCCNC(=O)C2Cc3c(-c4cccc(C(N)=O)c4)ccnc3O2)cc1 (stereo not drawn) the activation was 0.1% (inactive).
With CC(Sc1nnc(-c2ccccc2F)n1C1CC1)C(N)=O (stereo not drawn) the activation was 0.1% (inactive).
With Cc1cc(C)c(C#N)c(SCC(=O)NN2CC(=O)N(c3ccccc3F)CC2=O)n1 the activation was -0.2% (inactive).
With COC(=O)c1ccc(C(=O)NC2CC(C)(C)Cc3c2cnn3-c2ccc(F)cc2)nc1 (stereo not drawn) the activation was 0% (inactive).
In the case of Cc1ccc(OCc2nnc(SC3CCc4ccccc4C3=O)n2C)cc1 (stereo not drawn), the activation is reported as 0% (inactive).
For CC(C)Oc1cc(F)ccc1-c1cc(C(=O)Nc2ccc(F)cc2)[nH]n1, the activation was 0% (inactive).
With CC(NC(=O)c1cccc(S(=O)(=O)N2CCc3ccccc3C2)c1)c1ccco1 (stereo not drawn) the activation was 0.1% (inactive).
With COc1cc(-c2nnc(NC(=O)CS(=O)(=O)c3ccc(Cl)cc3)o2)cc(OC)c1OC the activation was 0.5% (inactive).
With Cc1cccc(CN2CCC(CNC(=O)Nc3ccc(F)c(Cl)c3)CC2)c1 the activation was 5.2% (active).
With NC1=CC(=O)C(=O)c2cccnc21 the activation was 4.9% (active).
With CCn1cc(CN2CCC(C(=O)Nc3cccc(-c4cccc(Cl)c4)c3)CC2)cn1 the activation was 3.4% (inactive).
With COCCN(C(=O)C(C)C)c1nnc(-c2ccc(C(C)(C)C)cc2)s1 the activation was 0.5% (inactive).
With COc1ccc(CCNC(=O)c2ccc(CS(=O)(=O)c3ccc(Br)cc3)o2)cc1OC the activation was -0.2% (inactive).
In the case of Cc1ccccc1NCC(=O)N/N=C\c1ccc([N+](=O)[O-])s1, the activation is reported as 9.3% (active).
In the case of Cc1ccc(C)c(C(=O)N2CCC(n3nccc3NC(=O)C3CC3)CC2)c1, the activation is reported as 0.3% (inactive).
With CC1CCCN(S(=O)(=O)c2ccc(N(C(=O)c3cnccn3)C(C(=O)NC3CCCCC3)c3cccs3)cc2)C1 (stereo not drawn) the activation was -0.1% (inactive).
For O=C(/C=C/c1ccc(Cl)cc1)NCCCn1ccnc1, the activation was -0.1% (inactive).
In the case of O=S(=O)(c1ccc(Br)cc1)N1CCC(c2nc3ccccc3[nH]2)CC1, the activation is reported as 0.7% (inactive).
With O=C(COc1cccc(Cl)c1)NCc1ccccc1 the activation was 0.1% (inactive).
For OC(CN1C2=NCCCN2c2ccccc21)c1ccc(Br)cc1 (stereo not drawn), the activation was 0.6% (inactive).
For O=C(Cn1nnc(N2CCCCC2)n1)c1ccc(Cl)c(Cl)c1, the activation was -0.1% (inactive).
For CCCCNCc1ccc(SC)cc1, the activation was 0.3% (inactive).

— PubChem BioAssay AID624168 (Sanford-Burnham Center for Chemical Genomics, 2012)
